A selection follows.
aSyn UTR act = Activators via SNCA 5'UTR binding, MLPCN | activity score, % (tested at 7.5 µM), hits read low | hit rate 7.1% among 300,000 | AID 1814 | alpha-synuclein 5'UTR reporter, activators screen; in the data active = activity score below about -60%
Each line names hits and unclear results; the compound was inactive in the other large screens.

Clc1ccc(-c2csc(-c3cccnc3)n2)s1	aSyn UTR act -70
N#C/C(=C\c1ccc(OCc2ccccc2)cc1)C(N)=O	aSyn UTR act -92.2
Cc1ccccc1Nc1nnc(SCC(=O)NC(=O)Nc2ccc3c(c2)OCCO3)s1	aSyn UTR act -86
Cc1cc(C)nc(Sc2ncnc3c2oc2ccccc23)n1	aSyn UTR act -64.4
CCOc1ccc(OCCN2C(=O)c3ccccc3C2=O)cc1	aSyn UTR act -94
O=C(/C=C/c1ccc2c(c1)OCCCO2)c1ccccc1O	aSyn UTR act -311
CC(=O)N(O)CCCCCNC(=O)CCC(=O)N(O)CCCCCNC(=O)CCC(=O)N(O)CCCCCN	none
COc1ccc(-c2csc(Nc3ncccc3C)n2)cc1OC	aSyn UTR act -172
COc1ccc2nc(N3CCOCC3)cc(C)c2c1	aSyn UTR act -79
CC(=O)c1cccc(OCc2cc(C(=O)N(C)Cc3ccc(C)o3)no2)c1	aSyn UTR act -68.5
CCC(=O)Nc1cccc(NC(=S)NC(=O)c2cccs2)c1	aSyn UTR act -161
CN(/N=C/c1cc(Br)cc(Br)c1O)c1cccc(C(F)(F)F)n1	none
O=C(Cn1cc(SCc2ccc(Cl)cc2)c2ccccc21)N1CCOCC1	aSyn UTR act -89.8
C=CCn1c(SCc2c(C)noc2C)nc2ccccc2c1=O	none
Cc1c(N)ccc(-n2nc3ccccc3n2)c1C	aSyn UTR act -64.6
O=[N+]([O-])c1ccccc1-c1cc(-c2ccccc2O)n[nH]1	aSyn UTR act -256
Nc1ccc2c(c1Cl)C(=O)c1ccc(N)c(Cl)c1C2=O	aSyn UTR act -88.0
CC(C)(C)c1ccc(C(=O)Nc2ccc(F)cc2)s1	aSyn UTR act -140
COc1ccc(Nc2nc(-c3cccs3)cs2)cc1	aSyn UTR act -204.7
Cc1cccc(NC(=O)C(=O)NCC2CCCO2)c1 (centres undefined)	aSyn UTR act -91.6
O=S(=O)(/N=C(/Nc1ccccc1)c1ccccc1O)c1ccccc1	aSyn UTR act -79.1
Nc1ccc(C(=O)N/N=C/c2ccccc2)cc1	aSyn UTR act -140
COc1ccc(Nc2nc(-c3ccc4c(c3)NC(=O)CO4)cs2)cc1	aSyn UTR act -110
O=C(CCC(=O)Nc1ccccc1)N/N=C/c1ccc2c(c1)OCO2	aSyn UTR act -62.9
CCOC(=O)N1CCC(=NNc2nc3ccccc3s2)CC1	aSyn UTR act -112
CCOC(=O)c1cnn(-c2cc(Oc3ccccc3C)ncn2)c1N	aSyn UTR act -88.4
CCOC(=O)c1cnn(-c2ccccn2)c1N	aSyn UTR act -115.8
COc1cccc(-c2nn(C)c3sc(C(=O)Nc4ccc5c(c4)OCCO5)cc23)c1	aSyn UTR act -101
CNc1nnc(-c2cc3ccccc3oc2=O)s1	aSyn UTR act -78
O=C(NCCn1cc(SCc2ccccc2F)c2ccccc21)c1c(F)cccc1F	aSyn UTR act -62.5
CC(=O)Nc1ccc2nc3ccccc3nc2c1	aSyn UTR act -82
Cc1cc(C(c2nnnn2Cc2ccccc2)N2CCOCC2)c(C)n1-c1ccc2c(c1)OCO2 (centres undefined)	aSyn UTR act -315
C[n+]1c(/C=C/c2ccc3c(c2)OCO3)ccc2ccccc21	aSyn UTR act -150
COc1ccc(NC(=O)c2ccc(C)cc2)c(OC)c1	aSyn UTR act -189
O=C(N/N=C\c1c(O)ccc2ccccc12)c1ccc(Cn2cccn2)o1	none
CSc1cccc(NC(=O)c2ccco2)c1	aSyn UTR act -75
c1ccc(-c2csc(-c3ccncc3)n2)cc1	aSyn UTR act -74
COC(=O)c1sc2nc3c(cc2c1N)C(=O)CC(C)(C)C3	aSyn UTR act -69
CCOC(=O)C1(Cc2cccc(Cl)c2)CCCN(C(=O)CN2C(=O)CSC2=O)C1 (centres undefined)	aSyn UTR act -75.1
C/C(=N\Nc1nncc2ccccc12)c1ccc(C(C)(C)C)cc1	aSyn UTR act -84
O=C(Nc1ccc2nc(-c3cccs3)[nH]c2c1)c1ccco1	aSyn UTR act -183.2
Cc1ccccc1C(=O)O/N=C(\N)Cc1cccs1	aSyn UTR act -131
C=CC[n+]1c(/C=C2\C=Cc3cc(C)ccc3N2CC)ccc2ccccc21	none
COc1ccc(NC(=O)COc2ccccc2)c(OC)c1	aSyn UTR act -115
COC(=O)CSc1nc2ccccn2c(=O)c1C=O	aSyn UTR act -172.7
Cc1cc(Cl)ccc1OCC(=O)Nc1ccncc1	aSyn UTR act -81
Cc1cc(Cl)ccc1OCc1cn2cccnc2n1	aSyn UTR act -123.6
C/C(N)=C(/C#N)C(=O)CSc1nn(-c2ccc(Cl)cc2)c(=S)s1	aSyn UTR act -74
S=C(NC1CCCCC1)c1ccc2c(c1)OCO2	aSyn UTR act -65
FC(F)Oc1ccc(C2N=C(c3ccccc3)NO2)cc1 (centres undefined)	aSyn UTR act -199.0
CC1Oc2cc3oc4c(O)c5c(cc4c(=O)c3c(O)c2C1(C)C)C=CC(C)(C)O5 (centres undefined)	aSyn UTR act -265
Cc1ccn2cc(-c3cccc(NS(C)(=O)=O)c3)nc2c1	aSyn UTR act -150
Cc1ccc(O)c(-c2cc(-c3cccc(F)c3)n[nH]2)c1	aSyn UTR act -96
O=C(c1ccc(CS(=O)c2ccccc2Cl)o1)N1CCN(c2ccccc2)CC1 (centres undefined)	none
COc1ccc2cnn(-c3ccc(OC(F)(F)F)cc3)c(=O)c2c1OC	aSyn UTR act -90.1
COc1cccc(C2=CC(c3cc(OC)ccc3OC)n3nnnc3N2)c1 (centres undefined)	aSyn UTR act -165
CCN(CC)S(=O)(=O)c1ccc2nc(NC(=O)c3cccs3)sc2c1	aSyn UTR act -104
CC(=O)c1c(C)[nH]c(C(=O)Nc2ccc3c(c2)OCCO3)c1C	aSyn UTR act -144
COc1ccc2c(c1)CCC/C2=N\Nc1nc(C(=O)NN)cs1	aSyn UTR act -92.2
Cc1ccc(NC(=O)COc2ccc(Br)cc2C)cc1	aSyn UTR act -102
Fc1ccc(CSc2ccc(-c3cccs3)nn2)cc1	aSyn UTR act -121
CC(C)N(Cc1cn[nH]c1-c1ccc(-c2ccccc2)cc1)Cc1nccn1C	aSyn UTR act -106
CC(=O)Nc1sc(N/N=C\c2ccc(O)cc2)nc1-c1cccs1	aSyn UTR act -100
COc1cc(C(=O)N/N=C/c2cn(Cc3ccccc3)c3ccccc23)ccc1O	none
CCOc1cc(/C=N\NC(N)=O)cc(Br)c1OC(C)C	none
COc1cc2c(c(OC)c1OC)-c1ccc(OC)c(=O)cc1C(NC(C)=O)CC2 (centres undefined)	none
C/C(=N\NC(=O)c1nn(C)c(C)c1Br)c1ccc(NC(=O)c2ccccc2F)cc1	aSyn UTR act -68.5
CCCc1cc(C(=O)N/N=C/c2cccn2C)cs1	aSyn UTR act -72
Cc1ccc(C(=O)Oc2ccc(-c3nccc(-c4ccccn4)n3)cc2)cc1	aSyn UTR act -144.0
c1ccc(CCc2nc(-c3ccccc3)no2)cc1	aSyn UTR act -192
O=[N+]([O-])c1ccccc1/C=N/OCc1ccccc1	aSyn UTR act -167
N#C/C(=C\c1ccccc1[N+](=O)[O-])c1nc(C2CC2)cs1	aSyn UTR act -264
O=C(Nc1ccc(/C=C/c2nc3ccccc3o2)cc1)c1c(F)cccc1F	aSyn UTR act -171
CCCC(=O)Nc1ccc(-c2nc3cc(C)ccc3o2)cc1	aSyn UTR act -149
COc1ccccc1-c1c(C(F)(F)F)oc2cc(OS(C)(=O)=O)ccc2c1=O	aSyn UTR act -101
COc1cc(/C=C2\COC/C(=C\c3ccc(O)c(OC)c3)C2=O)ccc1O	none
CCOc1ccc(-c2nnc(SCC(=O)N3CCCC3)o2)cc1	aSyn UTR act -101.3
CN(C)C(=O)N1CCN(c2nc(-c3ccccc3)cs2)CC1	aSyn UTR act -192
O=C(Nc1cccc(Cl)c1N1CCCC1)c1cc2ccccc2o1	aSyn UTR act -74
C=CCOc1c(Br)cc(/C=N/Nc2ccc(C(=O)O)cc2)cc1OCC	aSyn UTR act -123
C/C=C(\C)c1nnc(NC(=O)c2ccco2)s1	aSyn UTR act -78
Cc1cc(C)cc(NC(=O)C(=O)NCCCN2CCCC2=O)c1	aSyn UTR act -106
O=c1c(=Nc2ccccc2O)c(=O)c2ccccc12	aSyn UTR act -111.6
c1ccc(CCc2nc(-c3cccnc3)no2)cc1	aSyn UTR act -90
O=C(N/N=C1\CCc2ccccc21)c1ccncc1	aSyn UTR act -159.5
CC(C)(C)C(=O)OCc1nc(-c2ccc(F)cc2)cs1	aSyn UTR act -106.2

High-throughput results from PubChem.
